For 38 molecules, Potency results are on record in PubChem BioAssay (NCATS).

Active and inactive are the calls of the source. Entries that show only a call come without a potency. Calls come from the whole dose curve; as a rule, active = well fitted curve in the direction sought with a large enough effect; inconclusive = small, poorly fitted or top-dose-only effect, or another doubt; inactive = no such curve, though single readings can be large or run the other way.

Sequence of Hexokinase-4 (Homo sapiens) + Glucokinase regulatory protein (Homo sapiens) (P35557 whole entry, looked up): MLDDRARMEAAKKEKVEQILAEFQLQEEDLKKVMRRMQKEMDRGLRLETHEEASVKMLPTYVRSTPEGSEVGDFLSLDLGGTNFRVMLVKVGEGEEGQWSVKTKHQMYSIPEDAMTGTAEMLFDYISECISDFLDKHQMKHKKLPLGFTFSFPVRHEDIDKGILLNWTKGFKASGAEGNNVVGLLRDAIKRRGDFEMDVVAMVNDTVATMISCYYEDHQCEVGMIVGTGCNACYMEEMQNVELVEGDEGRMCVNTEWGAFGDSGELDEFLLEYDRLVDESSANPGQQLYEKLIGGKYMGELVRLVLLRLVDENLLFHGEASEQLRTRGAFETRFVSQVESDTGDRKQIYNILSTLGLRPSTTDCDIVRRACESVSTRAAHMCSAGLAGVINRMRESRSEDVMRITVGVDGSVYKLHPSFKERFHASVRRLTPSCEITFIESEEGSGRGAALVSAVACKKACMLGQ
Sequence of Hexokinase-4 (Homo sapiens) + Glucokinase regulatory protein (Homo sapiens) (Q14397 whole entry, looked up): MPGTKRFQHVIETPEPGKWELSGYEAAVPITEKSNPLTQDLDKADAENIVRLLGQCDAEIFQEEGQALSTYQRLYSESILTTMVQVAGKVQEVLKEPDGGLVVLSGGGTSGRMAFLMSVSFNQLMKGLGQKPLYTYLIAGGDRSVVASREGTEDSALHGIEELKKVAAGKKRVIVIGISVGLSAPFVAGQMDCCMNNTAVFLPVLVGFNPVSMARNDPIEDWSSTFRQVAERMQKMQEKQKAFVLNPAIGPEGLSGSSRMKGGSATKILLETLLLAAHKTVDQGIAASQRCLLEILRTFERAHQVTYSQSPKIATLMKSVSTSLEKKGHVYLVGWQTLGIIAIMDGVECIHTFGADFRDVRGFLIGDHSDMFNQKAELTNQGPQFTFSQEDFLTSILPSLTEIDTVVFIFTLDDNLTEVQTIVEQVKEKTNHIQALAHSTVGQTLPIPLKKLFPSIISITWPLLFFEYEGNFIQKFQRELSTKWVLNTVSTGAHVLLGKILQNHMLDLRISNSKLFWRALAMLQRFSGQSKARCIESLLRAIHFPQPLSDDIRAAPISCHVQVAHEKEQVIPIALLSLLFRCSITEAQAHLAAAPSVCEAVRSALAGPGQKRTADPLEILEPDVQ

This assay deals with Hexokinase-4 (Homo sapiens) + Glucokinase regulatory protein (Homo sapiens) (UniProt P35557+Q14397). The assay can be described thus: qHTS assay for inhibitors of recombinant human GCK-GKRP interaction: Diaphorase-coupled assay (AID 743205). To be noted: G6PDH/diaphorase resorufin fluorescence; series mostly up to 57.5 µM. A digest of the protocol:
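Signal derives from resorufin generated by diaphorase, linked to GCK turnover of glucose (5 mM) and ATP (0.4 mM). Enzyme complex was added after a 20-minute compound preincubation and monitored for 30 minutes.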
Background: In qHTS, concentration-response curves come from the screen itself.
With `Nc1ccc(CCNc2ncnc3c2ncn3C2OC(CO)C(O)C2O)cc1` (stereo not drawn), the Potency entry is “inactive”.
Next, `CCCCCCN(CCCCCC)C(=O)Cc1c(-c2ccc(F)cc2)[nH]c2ccccc12`: “inactive”; `N[C@H](C(=O)O)[C@H](O)C(=O)O`: “inactive”.
The same measure for `CNc1ncnc2c1ncn2[C@H]1C[C@H](OP(=O)(O)O)[C@@H](COP(=O)(O)O)O1`: “inactive”; for `O=c1[nH]ccc2c(O)cccc12`: “inactive”.
The same measure for `O=C1Cc2c([nH]c3ccc(Br)cc23)-c2ccccc2N1`: “inactive”; for `C=C1C(=O)O[C@@H]2[C@H]3O[C@]3(C)CCC=C(C)CC[C@@H]12`: “inactive”; for `N#CC(C#N)=C(N)/C(C#N)=C/c1ccc(O)cc1`: “inactive”.
Regarding `CC[C@H](NC(=O)c1c(C)c(-c2ccccc2)nc2ccccc12)c1ccccc1`, the Potency result was “inactive”.
The same measure for `C[C@H](O)C(=O)C1=Nc2c(nc(N)[nH]c2=O)NC1`: “inactive”.
Next, `CCN1C(=O)C=CC1=O`: “inactive”; `CNCCc1cnc(CCC(c2ccccc2)c2ccccc2)[nH]1`: “inactive”.
The same measure for `COc1cc(C(O)CO)ccc1O` (stereo not drawn): “inactive”; for `NC1C=CC=C(C(=O)O)C1` (stereo not drawn): “inactive”; for `O=C(O)/C=C/c1cnc[nH]1`: “inactive”.
`CN1CCC2(CCN3CCc4c(oc5ccccc45)C3C2)N(C)C1=O` (stereo not drawn): the Potency entry was “inactive”.
Next, `CN1Cc2sccc2C(c2ccc(O)c(O)c2)C1` (stereo not drawn): “inactive”; `C=C1C[C@@]23CC[C@H]4[C@@](C)(CCC[C@@]4(C)C(=O)O)[C@@H]2CC[C@]1(O)C3`: “inactive”; `Cc1nc2n(c(=O)c1CCN1CCC(c3noc4cc(F)ccc34)CC1)CCCC2O` (stereo not drawn): “inactive”.
For `[N-]=[N+]=Nc1ccc(C(=O)CSC[C@H](NC(=O)CC[C@H](N)C(=O)O)C(=O)NCC(=O)O)cc1`, the Potency result is “inactive”.
The same measure for `N#Cc1cc2nc(O)c(O)nc2cc1[N+](=O)[O-]`: “inactive”.
Next, `NOCC(=O)O`: “inactive”; `c1ccc(C(NCCNC(c2ccccc2)c2ccccc2)c2ccccc2)cc1`: “inactive”; `Cc1cc(Cn2cnc3c2C[C@@H](C(=O)O)N(C(=O)C(c2ccccc2)c2ccccc2)C3)ccc1N`: “inactive”.
Next, `N[C@H](C(=O)O)[C@H]1C[C@@H]1C(=O)O`: “inactive”; `CCN(CC)CCCCCCCCOC(=O)c1cc(OC)c(OC)c(OC)c1`: “inactive”; `Nc1ncnc2c1nc(Br)n2C1OC2COP(=O)(O)O[C@@H]2C1O` (stereo partly drawn): “inactive”.
Take `COc1cc(C(O)C(=O)O)ccc1O` (stereo not drawn): the Potency entry was “inactive”.
The same measure for `CC(C)C[C@H](NC(=O)C1OC1C(=O)O)C(=O)NCCCCN=C(N)N` (stereo partly drawn): “inactive”.
The same measure for `COCc1nc2c([nH]1)c(=O)n(C)c(=O)n2CC(C)C`: “inactive”; for `CC(=O)NCCc1c[nH]c2ccc(O)cc12`: “inactive”.
Next, `N[C@@H](Cc1ccc(F)cc1)C(=O)O`: “inactive”.
Turning to `NC1CCN(O)C1=O` (stereo not drawn), the Potency entry was “inactive”.
`NC(C(=O)N[C@@H]1C(=O)N2C(C(=O)O)=C(Cl)CS[C@H]12)c1ccccc1` (stereo partly drawn): the Potency result was “inactive”.
Next, `O=C1C2C=CC=CC2=NC(=S)N1CCN1CCC(=C(c2ccc(F)cc2)c2ccc(F)cc2)CC1` (stereo not drawn): “inactive”; `OCC1NCC(O)C(O)C1O` (stereo not drawn): “inactive”.
Next, `CSC(N)=NCCC[C@H](N)C(=O)O`: “inactive”; `CC1C(=O)N(C)C(=O)c2nc[nH]c21` (stereo not drawn): “inactive”.
